Several values for one entry are separate records, joined by “and”; a condition that tells them apart may be missing. Equal values may be shown once. Results filed as inconclusive are left out. A structure can be active in one record and inactive in another. Activity calls are given as the source filed them. How the source made its calls: active means hit-call score of the fitted dose curve at least 0.9, where 1 is the maximum; inconclusive means response in the unintended direction; inactive means score below 0.9.

Tested on in one assay: not listed separately
The assay is described as follows: ATG_XTT_Cytotoxicity: Cytotoxicity Assessment in the Attagene TRANS-FACTORIAL HepG2 Assay (AID 2283584).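 On AC50: XTT signal for cell number as viability in transfected HepG2 cells; cells exposed to compound for 24 h before reading; active means loss of viability signal versus DMSO baseline.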 In short, it runs like this: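 Transfect HepG2 with GAL4-UAS reporter units, dose compound, incubate 24 h, then measure viable cell number by XTT. Fit concentration response against DMSO baseline.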
As for `Nc1ccc2cc(S(=O)(=O)O)cc(O)c2c1N=Nc1ccccc1C(F)(F)F`, the call was inactive.

In the case of `CCOC(=O)CN`, the compound was classed as inactive.

For `CC(C)(C)CC(C)(C)c1ccc(OCCOCC[N+](C)(C)Cc2ccccc2)cc1`, the half-maximal activity concentration (AC50) is 44.9 µM (active).

As to `C/C=C(\C)C(=O)OCCc1ccccc1`, the outcome was inactive.

Consider `O=C(Nc1ccc([N+](=O)[O-])cc1)Nc1ccc([N+](=O)[O-])cc1` (tested in a mixture with another compound), for which the compound was called inactive.

For `Clc1ccc(C(c2ccccc2Cl)C(Cl)Cl)cc1` (stereo not given), the AC50 was 148 µM (active) and the compound was classed as inactive.

`CCN(CCC#N)c1ccc(N=Nc2ccc([N+](=O)[O-])cc2)cc1`: the compound was classed as inactive.

For `CCN(CCN)c1cccc(C)c1`, the compound was classed as inactive.

With `NCCNc1cccc2ccccc12`, the outcome was inactive.

With `CCCCC(CC)COC(=O)c1ccc(O)cc1` (stereo not given), the AC50 is 100 µM (active) and 121 µM (active).

As to `C=C1CC[C@H](O)C/C1=C/C=C1\CCC[C@]2(C)[C@@H]([C@H](C)/C=C/[C@H](C)C(C)C)CC[C@@H]12`, the compound was called inactive.

On to `C=Cc1ccncc1`, for which the outcome was inactive.

As for `COc1cc(C(C)C)ccc1C`, the outcome was inactive.

Regarding `CC(C)=CCCC(C)CC(=O)O` (stereo not given), the result was inactive.

For `CCCCC(CC)COC(C)=O` (stereo not given), the outcome was inactive.

In the case of `CN(c1nccc(=O)[nH]1)C1CCN(c2nc3ccccc3n2Cc2ccc(F)cc2)CC1`, the compound was called inactive.

As to `Nc1ccc2c(O)cc(S(=O)(=O)O)cc2c1`, the compound was called inactive.

Consider `Cc1c(OCC(F)(F)F)ccnc1CS(=O)c1nc2ccccc2[nH]1` (stereo not given), for which the call was inactive.

Take `Nc1c(S(=O)(=O)O)cc(Br)c2c1C(=O)c1ccccc1C2=O`: the compound was called inactive.

Consider `CC(C)(C)C1=CC(=O)C(C(C)(C)C)=CC1=O`, for which the call was inactive.

Consider `COc1ccc(CCN2CCC(Nc3nc4ccccc4n3Cc3ccc(F)cc3)CC2)cc1`, for which the compound was called inactive.

Consider `COc1ccc(COC(C)=O)cc1`, for which the result was inactive.

Turning to `Oc1c(Cl)cc(Cl)c(Cl)c1Cc1c(O)c(Cl)cc(Cl)c1Cl`, the outcome was inactive.

Regarding `COc1cccc(OC)c1O`, the compound was classed as inactive.

For the compound `CN(C)CCOc1ccc(/C(=C(/CCCl)c2ccccc2)c2ccccc2)cc1`, the concentration at half-maximal activity (AC50) was 24.6 µM (active).

`CC1CC(O)CC(C)(C)C1` (stereo not given): the call was inactive.

As for `COc1ccc(OC)c(N=Nc2c(O)ccc3ccccc23)c1`, the compound was classed as inactive.

Consider `CC=Cc1ccc(OCC)c(O)c1`, for which the compound was called inactive.

In the case of `C=C(C)C(=O)OCC(CC)(COC(=O)C(=C)C)COC(=O)C(=C)C`, the outcome was inactive.

In the case of `CCCCCCCCCC(=O)OC`, the compound was called inactive.

Take `CCCC1O[C@@H]2C[C@H]3[C@@H]4CCC5=CC(=O)C=C[C@]5(C)[C@H]4[C@@H](O)C[C@]3(C)[C@]2(C(=O)CO)O1` (stereo not given in full): the result was inactive.

As to `CC(=O)O[C@@H]1C[C@@H]2CC[C@@]1(C)C2(C)C`, the compound was called inactive.

Regarding `CCCCCCOCCOCCO`, the compound was called inactive.

Take `O=C(c1ccccc1)C(O)c1ccccc1` (stereo not given): the compound was classed as inactive.

Turning to `CC(=O)Nc1ccc(C(=O)CCl)cc1`, the result was inactive.

For `CCNCCO`, the outcome was inactive.

Tested on in the next assay: not listed separately
The assay is described as follows: TOX21_p53_BLA_p2_viability: Viability Assessment in the Tox21 HCT-116 p53 Agonism Beta-lactamase Assay, Phase 2 (AID 2283591).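 Further: compound exposure lasted 16 h at 37 °C; actives lower the ATP signal meaning cytotoxicity.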 In short, it runs like this: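 Cytotoxicity readout: CellTiter-Glo ATP luminescence, 30 min at room temperature, after the beta-lactamase read. Cells were HCT116 exposed 16 h at 37C to compounds pin-transferred at 217-fold dilution from DMSO stocks.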
Consider `CC(C)(C)CC(C)(C)c1ccc(OCCOCC[N+](C)(C)Cc2ccccc2)cc1`, for which the AC50 is 37.1 µM (active) and 32.8 µM (active).

For `C/C=C(\C)C(=O)OCCc1ccccc1`, the result was inactive.

On to `Clc1ccc(C(c2ccccc2Cl)C(Cl)Cl)cc1` (stereo not given), for which the AC50 is 46.1 µM (active) and 30.1 µM (active).

As to `CCN(CCN)c1cccc(C)c1`, the compound was classed as inactive.

On to `NCCNc1cccc2ccccc12`, for which the call was inactive.

Turning to `CCCCC(CC)COC(=O)c1ccc(O)cc1` (stereo not given), the concentration at half-maximal activity (AC50) is 41.9 µM (active) and 67.8 µM (active).

Regarding `C=C1CC[C@H](O)C/C1=C/C=C1\CCC[C@]2(C)[C@@H]([C@H](C)/C=C/[C@H](C)C(C)C)CC[C@@H]12`, the AC50 is 71.1 µM (active) and the call was inactive.

For the compound `Nc1ccc2c(O)cc(S(=O)(=O)O)cc2c1`, the outcome was inactive.

On to `Cc1c(OCC(F)(F)F)ccnc1CS(=O)c1nc2ccccc2[nH]1` (stereo not given), for which the call was inactive.

For the compound `COc1ccc(CCN2CCC(Nc3nc4ccccc4n3Cc3ccc(F)cc3)CC2)cc1`, the AC50 was 15.2 µM (active) and 38.9 µM (active).

As for `Oc1c(Cl)cc(Cl)c(Cl)c1Cc1c(O)c(Cl)cc(Cl)c1Cl`, the AC50 was 9.14 µM (active) and 38.7 µM (active); the outcome was inactive.

For `CN(C)CCOc1ccc(/C(=C(/CCCl)c2ccccc2)c2ccccc2)cc1`, the concentration at half-maximal activity (AC50) was 58.1 µM (active) and the compound was called inactive.

Regarding `CC1CC(O)CC(C)(C)C1` (stereo not given), the result was inactive.

Regarding `C=C(C)C(=O)OCC(CC)(COC(=O)C(=C)C)COC(=O)C(=C)C`, the outcome was inactive.

As to `CCCC1O[C@@H]2C[C@H]3[C@@H]4CCC5=CC(=O)C=C[C@]5(C)[C@H]4[C@@H](O)C[C@]3(C)[C@]2(C(=O)CO)O1` (stereo not given in full), the result was inactive.

Consider `CC(=O)Nc1ccc(C(=O)CCl)cc1`, for which the outcome was inactive.

Another assay deals with Cellular tumor antigen p53 (Homo sapiens) (UniProt P04637). Briefly: TOX21_p53_BLA_p2_ratio: Tox21 HCT-116 p53 Agonism Beta-lactamase Assay, Ratio, Phase 2 (AID 2283592). In short, it runs like this: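 An inducible beta-lactamase reporter in HCT116 cells signals p53 pathway activation. After 16 h chemical exposure at 37C, cells load CCF4-AM substrate for 2 h at room temperature; activity is the cleaved/uncleaved emission ratio relative to DMSO.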
Sequence of Cellular tumor antigen p53 (Homo sapiens) (P04637 whole entry, looked up): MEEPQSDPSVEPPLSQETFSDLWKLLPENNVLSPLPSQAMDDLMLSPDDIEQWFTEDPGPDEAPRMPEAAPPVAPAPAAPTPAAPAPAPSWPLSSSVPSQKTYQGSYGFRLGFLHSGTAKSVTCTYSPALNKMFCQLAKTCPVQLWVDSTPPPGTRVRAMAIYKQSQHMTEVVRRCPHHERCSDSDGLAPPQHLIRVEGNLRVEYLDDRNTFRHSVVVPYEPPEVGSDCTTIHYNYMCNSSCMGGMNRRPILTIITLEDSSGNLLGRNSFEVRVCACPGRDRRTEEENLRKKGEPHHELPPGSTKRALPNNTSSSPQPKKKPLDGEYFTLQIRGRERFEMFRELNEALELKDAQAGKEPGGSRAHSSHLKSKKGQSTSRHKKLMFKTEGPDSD
Turning to `CC(C)(C)CC(C)(C)c1ccc(OCCOCC[N+](C)(C)Cc2ccccc2)cc1`, the concentration at half-maximal activity (AC50) was 56.2 µM (active) and 34.8 µM (active).

On to `C/C=C(\C)C(=O)OCCc1ccccc1`, for which the outcome was inactive.

As to `Clc1ccc(C(c2ccccc2Cl)C(Cl)Cl)cc1` (stereo not given), the AC50 is 83.3 µM (active) and 39.1 µM (active).

Consider `CCN(CCN)c1cccc(C)c1`, for which the outcome was inactive.

Turning to `NCCNc1cccc2ccccc12`, the result was inactive.

Take `CCCCC(CC)COC(=O)c1ccc(O)cc1` (stereo not given): the half-maximal activity concentration (AC50) was 76.7 µM (active) and 74.7 µM (active).

On to `C=C1CC[C@H](O)C/C1=C/C=C1\CCC[C@]2(C)[C@@H]([C@H](C)/C=C/[C@H](C)C(C)C)CC[C@@H]12`, for which the AC50 was 76.4 µM (active) and 45.8 µM (active); the result was inactive.

Take `Nc1ccc2c(O)cc(S(=O)(=O)O)cc2c1`: the AC50 was 23.1 µM (active) and 18.3 µM (active).

Consider `Cc1c(OCC(F)(F)F)ccnc1CS(=O)c1nc2ccccc2[nH]1` (stereo not given), for which the result was inactive.

Consider `COc1ccc(CCN2CCC(Nc3nc4ccccc4n3Cc3ccc(F)cc3)CC2)cc1`, for which the AC50 was 31.1 µM (active) and 43.8 µM (active).

For `Oc1c(Cl)cc(Cl)c(Cl)c1Cc1c(O)c(Cl)cc(Cl)c1Cl`, the half-maximal activity concentration (AC50) was 10.3 µM (active) and 583 nM (active) and 984 nM (active).

Regarding `CN(C)CCOc1ccc(/C(=C(/CCCl)c2ccccc2)c2ccccc2)cc1`, the half-maximal activity concentration (AC50) is 74.9 µM (active) and the result was inactive.

Regarding `CC1CC(O)CC(C)(C)C1` (stereo not given), the outcome was inactive.

As to `C=C(C)C(=O)OCC(CC)(COC(=O)C(=C)C)COC(=O)C(=C)C`, the result was inactive.

Turning to `CCCC1O[C@@H]2C[C@H]3[C@@H]4CCC5=CC(=O)C=C[C@]5(C)[C@H]4[C@@H](O)C[C@]3(C)[C@]2(C(=O)CO)O1` (stereo not given in full), the result was inactive.

Turning to `CC(=O)Nc1ccc(C(=O)CCl)cc1`, the half-maximal activity concentration (AC50) was 76.7 µM (active) and the outcome was inactive.
